Compound activity deposited in PubChem by National Center for Advancing Translational Sciences (NCATS).
Rows were chosen to be rich in hits. Some 3.8% of all compounds tested hit in one or more screens of this group.
Sfp inh = blocks B. subtilis Sfp PPTase activity | Q9F4F7 | Biochemical Sfp PPTase activity, qHTS | Potency, µM, inactives show largest response in the series, negative = inhibition, most hits filed as inhibitors | 310,000 tested, 3.5% active | AID 1490;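 note: the enzyme is Sfp with the accession as filed and its product quenches rhodamine fluorescence; potency is the fitted concentration of half-maximal effect; 0% = enzyme reaction without inhibitor and -100% = no enzyme wells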
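Compounds were incubated with enzyme (final 15 nM) for 15 min at room temperature before substrate addition started the reaction. Fluorescence at 525 nm excitation, 598 nm emission was recorded immediately and after 30 minutes.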
GLS inhibitor = inhibitors of human glutaminase (GLS). O94925. GLS enzymatic activity, qHTS titration. Potency, µM (titrated, usually from 45.5 µM), inactives show at the top dose activity change, negative = inhibition, hits mostly inhibitors. 410,000 tested, 0.21% active. AID 624170; note: potency is the fitted concentration of half-maximal effect; % is set by controls: 0 for no effect and ±100 for the full control effect
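Two-point fluorescence kinetic (t0, 30 min RT) for hKGA; glutamate detected via glutamate oxidase–HRP–Amplex Red. Substrate: 1 mM L-glutamine solution; buffer 45 mM KH2PO4, pH 8.2.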
KAT2A inh = GCN5L2 (KAT2A) acetyltransferase inhibition; Q92830; GCN5L2 HAT assay, ThioGlo1 CoA-SH fluorescence; Potency, µM (top dose mostly 58.9 µM), inactives show top-dose activity change, negative = inhibition, actives largely listed as inhibitors; 390,000 tested, 0.21% active; note: potency is the fitted concentration of half-maximal effect; % is set by controls: 0 for no effect and ±100 for the full control effect
Target sequence (Q92830 whole entry, looked up): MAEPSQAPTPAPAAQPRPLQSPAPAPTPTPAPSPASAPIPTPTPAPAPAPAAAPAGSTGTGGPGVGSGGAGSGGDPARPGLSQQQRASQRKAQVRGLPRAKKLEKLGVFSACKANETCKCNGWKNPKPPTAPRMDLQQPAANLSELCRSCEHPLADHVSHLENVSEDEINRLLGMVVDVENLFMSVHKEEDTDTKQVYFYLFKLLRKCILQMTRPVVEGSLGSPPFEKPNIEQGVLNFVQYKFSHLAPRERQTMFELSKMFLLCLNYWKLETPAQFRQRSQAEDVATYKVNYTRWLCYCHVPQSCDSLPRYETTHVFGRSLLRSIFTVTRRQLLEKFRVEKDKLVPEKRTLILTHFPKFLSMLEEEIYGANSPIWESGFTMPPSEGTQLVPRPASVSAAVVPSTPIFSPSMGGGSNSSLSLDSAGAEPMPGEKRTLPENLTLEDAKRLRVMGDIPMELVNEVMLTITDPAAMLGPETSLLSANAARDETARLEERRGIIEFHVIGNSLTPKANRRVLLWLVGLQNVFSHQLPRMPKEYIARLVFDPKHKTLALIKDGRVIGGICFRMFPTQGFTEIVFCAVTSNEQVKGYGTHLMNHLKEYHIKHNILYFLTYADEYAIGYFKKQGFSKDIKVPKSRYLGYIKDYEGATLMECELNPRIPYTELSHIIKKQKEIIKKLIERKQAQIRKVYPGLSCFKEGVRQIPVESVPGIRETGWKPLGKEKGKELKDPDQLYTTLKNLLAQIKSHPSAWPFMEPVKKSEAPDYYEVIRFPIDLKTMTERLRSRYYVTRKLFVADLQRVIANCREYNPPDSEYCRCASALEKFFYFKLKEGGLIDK
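Preincubate 20nM GCN5L2 with compound 15 min, RT → add 50uM ThioGlo1 + 75uM H3(1-25) + 70uM acetyl-CoA → read fluorescence 0 and 20 min. Primary qHTS; fluorescent artifacts likely.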
TrxR1 substrate = is turned over as a substrate by rat TrxR1; O89049; purified TrxR1 substrate turnover, NADPH consumption readout; Potency, µM (titrated, usually from 114 µM), for the others: top-dose activity change, negative = substrate turnover; 390,000 tested, 0.01% active; AID 588456; note: potency is the fitted concentration of half-maximal effect; % is set by controls: 0 for no effect and ±100 for the full control effect; nearly all actives have a fitted effect of over 50% in size
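Rat TrxR1, dispensed at 90 nM, was prereduced with 400 uM NADPH (final) for 5 min at ~22 deg C, then incubated with compound 15 min before 400 uM selenite. A first-read NADPH fluorescence drop versus no-compound background flagged substrates.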
TrxR1 inh = rat TrxR1 inhibition. O89049. recombinant rTrxR1, NADPH fluorescence consumption, selenite substrate. Potency, µM (series often up to 114 µM), inactives show top-dose activity change, negative = inhibition, most hits filed as inhibitors. 390,000 tested, 1% active; note: potency is the fitted concentration of half-maximal effect; % is set by controls: 0 for no effect and ±100 for the full control effect; nearly all actives have a fitted effect of over 65% in size
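Rat TrxR1 (90 nM in the dispensed reagent) was pre-reduced with 400 uM NADPH for 5 min at room temperature, then incubated with compound for 15 min. After 400 uM selenite was added, NADPH fluorescence (Ex 340/Em 450 nm) was followed for 8 min.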
VDR inhibitor = blocks the human vitamin D receptor; 400,000 tested, 0.93% active; VDR-SRC2-3 peptide fluorescence polarization, 2 h; Potency, µM, without a hit: max response, negative = inhibition, usual class: inhibitors; P11473; note: potency is the fitted concentration of half-maximal effect; % is set by controls: 0 for no effect and ±100 for the full control effect
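FP read-out; VDR + SRC2-3 coactivator peptide; 23 nl compound by pintool; 2 h RT incubation; reagents held at 4 deg C, protected from light.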
USP1 UbRho = validation of human USP1/UAF1 inhibitors; Ub-Rhodamine cleavage, fluorescence kinetic read; shares compounds with VDR inhibitor; 50 tested, 50% active; Potency, µM (highest dose often 56.8 µM), inactives show top-dose activity change, negative = inhibition, actives largely listed as inhibitors
VDR confirm = confirmation of human vitamin D receptor inhibitors; 840 tested, 89% active; Potency, µM, most hits filed as inhibitors; VDR-coactivator inhibition assay, qHTS confirmation; shares compounds with VDR inhibitor; AID 602199; note: potency is the fitted concentration of half-maximal effect
VDR FP = confirmation of human VDR-coactivator binding inhibitors, fluorescein label; AID 602200; Potency, µM (top dose mostly 57.1 µM), without a hit: at the top dose activity change, negative = inhibition, usual class: inhibitors; 840 tested, 48% active; VDR-coactivator binding, fluorescein fluorescence polarization; shares compounds with VDR inhibitor; note: potency is the fitted concentration of half-maximal effect
VDR bla reporter = inhibits human VDR in beta-lactamase reporter cells. shares compounds with VDR inhibitor. VDR beta-lactamase reporter cells, FRET ratio; cells co-treated with VDR agonist LG190178. Potency, µM (highest dose often 46.1 µM), for inactives: top-dose activity change, negative = inhibition, most hits filed as inhibitors. 840 tested, 23% active. AID 602202; note: potency is the fitted concentration of half-maximal effect; % is set by controls: 0 for no effect and ±100 for the full control effect
VDR cytotox = cell toxicity, VDR inhibitor hit counter-screen | 840 tested, 18% active | cytotoxicity counter-screen, cell viability, qHTS | AID 602204 | Potency, µM (doses to about 48.3 µM), for the others: at the highest dose activity change, negative = cytotoxicity, actives largely listed as cytotoxic | shares compounds with VDR inhibitor;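 note: potency is the fitted concentration of half-maximal effect; plate controls were DMSO for no effect and high-concentration cycloheximide for full effect; nearly all actives have a fitted effect of over 75% in size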
Starred values were filed as active, the others as inactive; ? = inconclusive; · = no result shown; [ ] = dose if it differs, or a comment. Calls come from the whole dose curve; as a rule, active = well fitted curve in the direction sought with a large enough effect; inconclusive = small, poorly fitted or top-dose-only effect, or another doubt; inactive = no such curve, though single readings can be large; an effect the other way counts as inactive or inconclusive.

SMILES	Sfp inh	GLS inhibitor	KAT2A inh	TrxR1 substrate	TrxR1 inh	VDR inhibitor	VDR confirm	VDR FP	VDR bla reporter	VDR cytotox	others
NS(=O)(=O)c1ccc(NC(=O)c2nc(S(=O)(=O)Cc3ccccc3F)ncc2Cl)cc1	·	·	·	4%	3.5µM*	·	5*	3.5µM*	?	11%
CCOC(=O)N1C(=O)[C@](CC)(c2ccccc2)N1C(=O)OCC	-19%	31%	-8%	1%	3.2µM*	79µM*	?	?	21%	-5%
COc1ccc(NC(=O)CCS(=O)(=O)c2nc(-c3cccs3)cc(C(F)(F)F)n2)cc1OC	·	3%	-8%	-5%[2.29 µM]	25µM*	45µM*	?	25µM*	4%	9%
CN1CCN(CCCN2c3ccccc3Sc3ccc(C(F)(F)F)cc32)CC1	?	0%	?	-7%	?	?	·	·	·	·	USP1 UbRho=?
COc1cc(N[C@@H](C)CCCN)c2ncccc2c1	2%	8%[20 µM]	11%[21.4 µM]	·	·	5%	·	·	·	·	USP1 UbRho=20µM*
Cc1ccc(/C=C/C(=O)N2CCCC(C)C2)cc1 (stereo not drawn)	-4%	5%	-2%	-9%	-6%	-5%	·	·	·	·
C/C=C/c1ccc(OCC(=O)O)c(OC)c1	13%	44%	-1%	0%	-19%	11%	·	·	·	·
CC1=C/C(=C/N(C)C)C(=O)O1	8%	-5%	-10%	-5%	-28%	-8%	·	·	·	·
Oc1c(C(c2ccccc2)N2CCOCC2)ccc2ccccc12 (stereo not drawn)	·	?	·	-12%	3.2µM*	20µM*	4.7*	3.2µM*	3%	?
O=C(CSC1=NS(=O)(=O)c2ccccc21)Nc1ccccc1	13µM*	3%	-20%	6%[57.1 µM]	7.9µM*	16µM*	11*	-18%	-6%	-14%
CCCNC(=O)c1cc2c(c(-c3cccc(-c4cc5ccccc5o4)c3)n1)[C@@H](CCO)N(C(=O)NC(C)C)C2	·	4%	·	·	·	·	·	·	·	·
O=C1C(Cl)=C(NS(=O)(=O)c2ccc([N+](=O)[O-])cc2)C(=O)c2ccccc21	-18%	0%	-11%	-13%	0.79µM*	22µM*	6*	?	?	?
O=C(CCS(=O)(=O)c1nc(-c2ccc3c(c2)OCO3)cc(C(F)(F)F)n1)Nc1ccc(F)c(Cl)c1	·	-6%	-15%	58%	42%	8.9µM*	7.1*	7.9µM*	23µM*	?
CCCc1c(OCCCOc2ccc(OCC(=O)O)cc2)ccc(C(C)=O)c1O	·	11%	?	3%[57.1 µM]	9%[57.1 µM]	50µM*	·	·	·	·	USP1 UbRho=?
CC(C)(O)c1cc(=O)sc2nc3ccccc3n12	10%	0%	-1%	3%	16%	-2%	·	·	·	·
CCCc1nnc(NC(=O)c2nc(S(=O)(=O)Cc3ccc(C)cc3)ncc2Cl)s1	-14%	4%	-26%	5%	50µM*	28µM*	?	7.9µM*	18µM*	21µM*
CC(=O)c1ccc(NC(=S)N2c3ccccc3CC2C)cc1 (stereo not drawn)	-51%	17%	-13%	4%[11.4 µM]	9%[11.4 µM]	-6%	·	·	·	·
C=CC(C)(C)c1[nH]c2ccccc2c1C1=C(O)C(=O)C(c2c[nH]c3c(CC=C(C)C)cccc23)=C(O)C1=O	-24%	·	16µM*	·	·	18µM*	·	·	·	·	USP1 UbRho=?
COc1ccc(OC)c(-c2c3cc(O)c(=O)cc-3oc3cc(O)c(O)cc23)c1	11µM*	-2%	?	-7%[57.1 µM]	-3%[57.1 µM]	25µM*	24*	?	-24%	?
COc1ccc(NC(=O)c2ccco2)cc1NC(=O)c1cccs1	20%	10%	0%	9%	16%	-5%	·	·	·	·
CCOC(=O)N1CCN(C(=O)C[C@@H]2C[C@@]3(C(=O)OCC)CCC=C3N(CCC3=CCCCC3)C2=O)CC1	·	3%	·	·	·	·	·	·	·	·
CN(C)[C@H]1C(=O)C(C(=O)NCN2CCCC2)=C(O)[C@]2(O)C(=O)C3=C(O)c4c(O)cccc4[C@@](C)(O)[C@H]3C[C@@H]12	3%	5µM*	?	·	·	32µM*	·	·	·	·	USP1 UbRho=?
N#Cc1ccccc1S(=O)(=O)N1CCC(C(=O)Nc2cccc(C(=O)NC3CC3)c2)CC1	·	6%	0%	1%	8%	16%	·	·	·	·
COc1cc(/C=C2/N=C(C3CCCCC3)OC2=O)cc(OC)c1OC	?	-6%	-18%	4%	?	40µM*	17*	14µM*	24%	15%
CC1(C)Cc2c(sc3ncn(N)c(=N)c23)CO1	-11%	19%	2%	-11%	-12%	0%	·	·	·	·
SMILES	Sfp inh	GLS inhibitor	KAT2A inh	TrxR1 substrate	TrxR1 inh	VDR inhibitor	VDR confirm	VDR FP	VDR bla reporter	VDR cytotox	others
C#CCOc1c(Cl)cc(/C=C2/C(=O)ON=C2C)cc1OCC	79µM*	-2%	-8%	-6%	?	?	7.9*	7.9µM*	-4%	10%
CCCOC(=O)c1c(NC(=O)c2nc3ncccn3n2)sc(C(N)=O)c1C	·	-14%	-1%	-2%	13%	-11%	·	·	·	·
COC(=O)c1cc(=O)n(Cc2ccco2)c(=Nc2ccc(F)c(Cl)c2)s1	?	-1%	-5%	0%[57.1 µM]	-10%[57.1 µM]	?	14*	13µM*	?	3%
Cc1ccc(CNC(=O)C2CCCN(C(=O)Nc3ccc(F)cc3)C2)cc1 (stereo not drawn)	1%	19%	-8%	8%[57.1 µM]	14%[57.1 µM]	6%	·	·	·	·
Cc1ccc2c(c1)C(=O)C(=O)N2Cc1ccc(C(F)(F)F)cc1	·	-5%	-2%	?	3%	25µM*	17*	10µM*	-9%	?
Cc1cccc(NC(=O)CCS(=O)(=O)c2ccccc2)n1	10%	-8%	-5%	4%	-6%	2%	·	·	·	·
O=C(N=C1SC2CS(=O)(=O)CC2N1c1ccc(F)cc1)C1CCCCC1 (stereo not drawn)	13%	-5%	-8%	-2%	16%	2%	·	·	·	·
COCCNC(C(=O)Nc1cc(Cl)cc(Cl)c1)c1ccccc1 (stereo not drawn)	-7%	7%	1%	-4%	9%[57.1 µM]	6%	·	·	·	·
